Screening data from PubChem BioAssay.
Rows were chosen to be rich in hits. Some 10% of all compounds tested hit in one or more screens of this group.
PNC inhibitor – perinucleolar compartment assembly inhibition; PC3M PTB-GFP, PNC prevalence imaging, 16 h; active compounds read low; activity change (PNC), negative = inhibition, % at 10 µM; 140,000 compounds, 3.1% hits;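 active = readout at or below -70, meaning at least 70% loss of cells showing the perinucleolar compartment, a nuclear body marking cancer cells; inconclusive = readout between -30 and a set limit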;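 also: plate controls were DMSO wells for no effect and camptothecin positive control wells for full effect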
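PC3M cells stably expressing PTB-GFP, 750–1000 cells/well, treated 16 h at 37 °C with compound (23 nl of library stock), in duplicate. After paraformaldehyde fixation and Hoechst stain, imaged at 20x; PNC prevalence scored by image analysis.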
ALDH1A1 block – blocks purified human ALDH1A1 activity. AID 1030. 220,000 compounds, 7.3% hits. Purified ALDH1A1, NADH fluorescence, propionaldehyde substrate. Potency, µM (doses to about 75.3 µM), without a hit: at the highest dose activity, negative = inhibition, actives largely listed as inhibitors;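 also: potency is read from the fitted curve at half-maximal effect; plate controls were no enzyme wells and a reference inhibitor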
Target sequence (P00352 whole entry, looked up): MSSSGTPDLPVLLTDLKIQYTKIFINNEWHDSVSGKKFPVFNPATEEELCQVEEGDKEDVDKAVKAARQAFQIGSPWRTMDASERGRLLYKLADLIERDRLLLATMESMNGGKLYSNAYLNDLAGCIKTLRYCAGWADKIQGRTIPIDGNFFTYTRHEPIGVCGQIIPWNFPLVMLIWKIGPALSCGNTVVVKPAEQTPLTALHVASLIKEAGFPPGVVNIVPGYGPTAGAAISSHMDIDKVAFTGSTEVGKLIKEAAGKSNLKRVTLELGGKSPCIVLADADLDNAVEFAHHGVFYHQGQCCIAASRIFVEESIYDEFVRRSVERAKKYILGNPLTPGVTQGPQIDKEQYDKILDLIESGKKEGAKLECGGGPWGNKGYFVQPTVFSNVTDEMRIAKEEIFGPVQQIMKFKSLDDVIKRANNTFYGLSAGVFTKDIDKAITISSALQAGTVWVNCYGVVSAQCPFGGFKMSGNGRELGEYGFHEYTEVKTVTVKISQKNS
HPGD inh – HPGD (human) dehydrogenase inhibition; Potency, µM, without a hit: top-dose activity change, negative = inhibition, most hits filed as inhibitors; 150,000 compounds, 4.3% hits; purified HPGD, NADH fluorescence kinetic, PGE2 substrate; also: potency is read from the fitted curve at half-maximal effect
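NADH formation kinetics: reaction with 30 uM PGE2 and 1 mM NAD+ (final), 20 nM enzyme, Tris-HCl pH 8 with Tween 20, after 15 min compound preincubation at room temperature. Fluorescence change, last versus first of five reads.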
LMNA splice mod – changes lamin A minigene splicing in HeLa cells. HeLa LMNA splicing GFP/RFP minigene ratio, 48 h. Potency, µM (top dose mostly 46.1 µM), without a hit: top-dose ratio change, negative = inhibition, hits mostly inhibitors. 200,000 compounds, 0.01% hits; active = well fitted inhibition curve with a large enough effect in the signal ratio, with a control signal flat, not every such curve was filed as active; inconclusive = small, poorly fitted or top-dose-only effect, or effect the other way, or a change in a side signal; the % refers to the signal ratio; also: potency is read from the fitted curve at half-maximal effect
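Read-out is the ratio of GFP to DsRed2 object intensity, acquired by 488 nm laser-scanning cytometry on HeLa lamin A-EGFP minigene reporter cells. Compound incubation 48 hrs at 37 °C in Opti-MEM with 2% FBS; DMSO 0.5% final.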
IMPase cell inh – membrane-permeable compound that blocks inositol monophosphatase; P97697; CHO-M1 cells, IP1 accumulation, HTRF TR-FRET ratio; inhibition (IP1 accumulation), % at 46.1 µM; 120,000 tested, under 10 active; active = well fitted curve in the direction sought with a large enough effect in the signal ratio, not every such curve was filed as active; inconclusive = small, poorly fitted or top-dose-only effect, or a change in a side signal; inactive = no such curve, though single readings can be large or run the other way; the % refers to the signal ratio;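 also: cells stimulated with carbachol in lithium chloride buffer; plate controls were DMSO basal wells for no effect and reference inhibitor wells for full effect; higher means more IMPase inhibition seen as more IP1 and lower FRET ratio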
Target sequence (P97697 whole entry, looked up): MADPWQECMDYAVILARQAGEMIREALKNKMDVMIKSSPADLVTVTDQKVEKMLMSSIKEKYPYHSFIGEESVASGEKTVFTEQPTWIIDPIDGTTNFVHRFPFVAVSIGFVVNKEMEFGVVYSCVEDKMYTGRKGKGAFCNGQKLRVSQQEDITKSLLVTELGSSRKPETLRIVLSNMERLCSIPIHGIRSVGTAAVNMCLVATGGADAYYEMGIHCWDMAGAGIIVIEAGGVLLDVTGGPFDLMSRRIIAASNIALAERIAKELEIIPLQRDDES
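Carbachol-driven Gq signalling in CHO-M1 cells (2000/well) generates IP1. Compounds that block IMPase raise IP1 and so reduce the FRET signal from Eu-anti-IP1 and d2-IP1 after a 10 min room-temperature lysis.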
KinaseGlo FLuc – Kinase-Glo luciferase inhibition (counter-screen) | Kinase-Glo luciferase, ATP luminescence, 8 min | Potency, µM (top dose mostly 38.3 µM), for the others: at the top dose activity change, negative = inhibition, most hits filed as inhibitors | 200,000 compounds, 0.28% hits; active = well fitted inhibition curve with a large enough effect; inconclusive = small, poorly fitted or top-dose-only effect; also: potency is read from the fitted curve at half-maximal effect; nearly all actives have a fitted effect of over 60% in size
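Substrate mix (final 50 mM imidazole pH 7.2, 50 mM KCl, 7 mM MgCl2, 10 uM ATP, 0.01% Tween 20, 0.05% BSA) plus pin-tool compound, then Kinase-Glo detection mix; 8 min ambient, luminescence read.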
An asterisk follows results filed as active; ? = inconclusive; / = no result given; ! = repeats disagree; [ ] = remark or other dose. Unless noted, calls follow the shape of the dose curve; as a rule, active = well fitted inhibition curve with a large enough effect (not every such curve was filed as active); inconclusive = small, poorly fitted or top-dose-only effect, or another doubt; inactive = no such curve, though single readings can be large or run the other way. Unless noted, % is scaled to controls: 0 for no effect and ±100 for the full control effect.

SMILES | PNC inhibitor | ALDH1A1 block | HPGD inh | LMNA splice mod | IMPase cell inh | KinaseGlo FLuc
O=C1c2ccccc2CC1Sc1nnc(-c2ccccn2)o1 (stereo not given) | 13.1 | 3.16µM* | ? | 9.9% | -0.5 | 5.5%
COc1ccc(NC(=O)N2CC[C@@]3(CCCN(C(=O)c4ccc(OC)cc4)C3)C2)cc1 | / | -9.3% | 3.9% | / | / | 2.1%
COc1ccc(CNC(=O)Cn2c(=O)oc3cc(S(=O)(=O)NCc4ccccc4)ccc32)cc1 | / | / | / | 6.1%[46 µM] | / | /
Cc1ccc(C(=O)CSc2nnc(-c3ccco3)n2C)cc1 | / | 5.3% | / | ? | / | 1.1%
CC1CCN(S(=O)(=O)c2cc([N+](=O)[O-])ccc2Cl)CC1 | / | 3.55µM* | / | / | / | -4.6%
CC(C(=O)OCC(=O)c1ccc([N+](=O)[O-])cc1)N1C(=O)C2C3CCC(C3)C2C1=O (stereo not given) | / | 3.16µM* | / | / | / | 2.5%
O=[N+]([O-])c1ccccc1S(=O)(=O)NCc1cccnc1 | / | 0.3% | / | / | / | 0.5%
Cc1cccc(CCNC(=O)C2CCC(CNS(=O)(=O)c3ccccc3)CC2)c1 (stereo not given) | / | / | / | 4.6%[46 µM] | / | /
COc1cc2c(cc1NC(=O)CSCC(=O)O)oc1ccccc12 | -126.9* | ? | ? | -3.1% | -2.8 | -2.7%
COc1ccc(-c2[nH]ncc2-c2csc(C)n2)c(O)c1 | -91.0* | 9.0% | -13.3% | -10.7% | 10.0 | -1.1%
O=C(OCc1cc2ccccc2[nH]c1=O)c1ccccc1 | 5.9 | -7.5% | -14.1% | 1.6% | 3.8 | 11.0%
Cc1ccc(-c2nc(-c3ccccn3)no2)cc1Cl | ? | -4.9% | -19.3% | -0.7% | 0.3 | 11.2µM*
O=C(Nc1cccc(-c2cn3c(n2)SCC3)c1)c1ccc(Br)o1 | / | 15.8µM* | / | ? | / | 1.0%
CC(=O)Nc1c(O)nc(SCC(=O)Nc2ccc(C(C)=O)cc2)[nH]c1=O | -26.2 | 11.2µM* | -26.7% | 2.2% | 11.1 | 0.0%
C=CCn1c(-c2csc(-c3ccccc3)n2)n[nH]c1=S | 1.4 | 0.112µM* | ? | ? | ? | -3.6%
NC(=O)c1c(NC(=O)C2CCCO2)sc2c1CCCCC2 (stereo not given) | -22.4 | 20µM* | ? | 3.1% | / | -0.8%
c1ccc2c[n+](CCCC[n+]3ccc4ccccc4c3)ccc2c1 | / | -3.4%[13.5 µM] | -4.0% | / | / | -0.8%[7.66 µM]
CCC(C(=O)Nc1cc(Cl)ccc1OC)c1ccccc1 (stereo not given) | 15.0 | 22.4µM* | -10.4% | ? | / | -0.1%
Nc1ccccc1C(=O)C[C@@H](N)C(=O)O | / | 0.3% | / | / | / | /
CCc1nc(SCC(=O)c2ccc(C)c(C)c2)n[nH]1 | 17.5 | ? | ? | 1.1% | -4.3 | 2.3%
CCN(CC)CCN(C(=O)c1ccc(C(=O)OC)cc1)c1nc2ccc(Cl)cc2s1 | / | / | / | -5.5%[46 µM] | / | /
CCn1nnnc1SCC(=O)Nc1ccc2c(c1)OCCO2 | -14.4 | ? | -10.5% | -11.3% | / | -1.9%
CCOC(CNC(=O)c1ccc2nc(N3CCC(C)CC3)sc2c1)OCC | -8.0 | 14.1µM* | -10.4% | -19.0% | -1.0 | -4.8%
COc1cccc(C2CC(=O)Nc3c2ccc(C)c3C)c1OC (stereo not given) | / | / | / | / | 2.0 | /
COc1cc(C)nc2nc(SCc3ccccc3)nn12 | 15.6 | 14.1µM* | -20.6% | -3.5% | -6.6 | -5.9%
SMILES | PNC inhibitor | ALDH1A1 block | HPGD inh | LMNA splice mod | IMPase cell inh | KinaseGlo FLuc
NNC(=O)C12CC3CC(C1)CC(n1ncnn1)(C3)C2 | 7.8 | 3.55µM* | -2.4% | -8.2% | / | -3.4%
COc1ccc(C)cc1NC(=O)C1CCN(S(=O)(=O)c2ccc3c(c2)CCCN3C(C)=O)CC1 | / | / | / | -10.6%[46 µM] | / | /
O=C(CSCc1ccc(Cl)cc1)NN=C1CCCCCC1 | -93.2* | 14.1µM* | -14.0% | -3.3% | / | 0.2%
Cc1ccc(NC(=O)C2CCN(S(=O)(=O)c3ccc4[nH]c(=O)ccc4c3)CC2)cc1C | / | / | / | -6.9%[46 µM] | / | /
COc1ccccc1NS(=O)(=O)c1cc(NC(=S)NCCN2CCOCC2)ccc1N1CCOCC1 | 9.6 | 25.1µM* | 17.8µM* | -10.2% | / | 3.0%
COc1c(O)ccc2c1CN1CCc3cc4c(cc3[C@@H]1C2)OCO4 | / | -1.1%[13.5 µM] | -12.3% | / | / | -3.5%[7.66 µM]
Clc1cccc(-c2nc(-c3ccccn3)no2)c1 | -25.1 | 4.6% | 2.6% | 1.1% | 1.8 | ?
O=C(CN1CCN(C(=O)c2ccco2)CC1)Nc1ccccc1-c1ccccc1 | ? | 6.31µM* | -3.3% | 2.7% | 0.8 | -0.1%
O=C(NCc1cccc(C(F)(F)F)c1)c1cc(Cl)ccc1Cl | -108.3* | 6.8% | 28.2µM* | ? | / | 1.3%
CC1=C(C(=O)NCc2cccc(Br)c2)C2(CCCCC2)OC1=O | / | / | / | -2.4%[46 µM] | / | /
Cc1cc(C)c2cc(CN(Cc3ccco3)C(=O)NCc3ccccc3)c(=O)[nH]c2c1 | -7.8 | ? | / | 0.0% | 15.6 | /
CN/N=C(\Cc1nc2ccccc2[nH]1)c1ccc([N+](=O)[O-])cc1 | / | 20µM* | / | / | / | -4.0%
CC1CN(C(=S)NC(=O)c2ccc([N+](=O)[O-])cc2)CC(C)O1 (stereo not given) | 61.4 | -9.1% | -0.1% | -4.9% | -2.6 | -1.2%
CC(C)COc1ccc(C(=O)Nc2sc3c(c2C(=O)O)CC(C)(C)OC3)cc1 | / | 20µM* | / | / | / | 0.1%
COc1cccc(CCc2nnc(CCC(=O)NCCc3cccc(C)n3)o2)c1 | / | ? | / | 3.7%[46 µM] | / | -1.6%
O=c1cc(-c2ccccc2)[nH]c2ccccc12 | ? | 2.2% | 12.6µM* | ? | 8.6 | 4.3%
O=C(N/N=C/c1ccc(N2CCOCC2)o1)c1cccc(C(F)(F)F)c1 | -100.0* | ? | ? | -7.8% | -1.3 | -1.8%
Cc1ccc(-c2n[nH]c(=S)n2/N=C\c2ccco2)cc1 | ? | -5.5% | 22.4µM* | -2.3% | 4.4 | 2.2%
OCc1ccccc1 | / | 8.3% | -3.5% | -7.4% | / | /
COc1cccc(CCc2nnc(CCC(=O)N3CCN(Cc4ccccn4)CC3)o2)c1 | / | 8.91µM* | / | / | / | /
CC(C)(C)c1ccc(Oc2nc3ccccn3c(=O)c2/C=C(\C#N)c2nc3ccccc3[nH]2)cc1 | / | / | / | / | -11.1 | /
CC1=CC(=O)C2=C(C)C[C@H](OC(=O)Cc3ccccc3)C3[C@H](OC(=O)[C@H]3C)C12 (stereo not given in full) | / | ? | -2.6% | / | / | -0.2%
COc1ccc(-c2nc(S(=O)(=O)c3ccc(C)cc3)c(NCc3ccccc3)o2)cc1 | / | / | / | / | 1.6 | /
